Screening data deposited in PubChem by National Center for Advancing Translational Sciences (NCATS).
This is a sample that favours compounds with a hit; in the whole collection about 2.1% have one here.
FUS suppressor: qHTS for Suppressors of FUS Proteinopathy: Primary screen using FUS-linked yeast assay; S. cerevisiae FUS-expressing, growth rescue, OD600, 24 h; Potency, µM (series often up to 76.6 µM), usual class: activators; 390,000 compounds, 0.24% hits; AID 1347120, 2019; also: nearly all actives have a fitted effect of over 55% in size
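Quantitative HTS measuring growth restoration of FUS-toxic yeast. Galactose-induced cells (OD 0.005) were exposed 24hr at 30C to compounds at several concentrations, then absorbance at 600 nm was recorded.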
TDP43 rescue: qHTS of TDP-43 Inhibitors; TDP-43 expressing yeast growth rescue, BacTiter-Glo, 24 h; Potency, µM (top dose mostly 46.1 µM), usual class: activators; 410,000 compounds, 1.8% hits; AID 652104, 2013; also: nearly all actives have a fitted effect of over 50% in size
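Growth rescue of TDP-43-toxic yeast measured as ATP luminescence (BacTiter-Glo). Cells grown to mid-log in raffinose, induced in galactose at OD600=0.02, exposed to compound 24 hr at 30 deg C.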
Abeta yeast res: qHTS for compounds that reverse cellular toxicity of Amyloid beta (A-beta) peptide in yeast: Primary Screen | AID 1347071, 2019 | yeast expressing A-beta42, growth rescue, OD600, 48 h; response scale: 0% DMSO, 100% iron-clioquinol control | Potency, µM (doses to about 46.1 µM), hits mostly activators | 410,000 compounds, 0.063% hits; also: nearly all actives have a fitted effect of over 55% in size
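Growth rescue measured by 600 nm absorbance after 48 h yeast culture at 30 C with compound. Values normalized between DMSO and an equimolar ferric chloride plus clioquinol control.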
aSyn yeast inh: qHTS of alpha-syn Inhibitors | AID 652106, 2013 | 370,000 compounds, 0.14% hits | Potency, µM (titrated, usually from 46.1 µM), actives largely listed as activators | Yeast expressing alpha-synuclein, growth rescue, BacTiter-Glo, 24 h; also: nearly all actives have a fitted effect of over 65% in size
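Galactose-induced alpha-syn yeast (OD600=0.02, raffinose-pregrown) + pinned cpd, 24 hr, 30 deg C; growth by BacTiter-Glo luminescence. Growth restoration scores as activation.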
Numbers stand for hits; . = inactive; ? = inconclusive; / = no result shown; ! = a repeat was not active; [ ] = remark or other dose. Calls follow the shape of the dose curve; as a rule, active = well fitted curve in the direction sought with a large enough effect; inconclusive = small, poorly fitted or top-dose-only effect, or another doubt; inactive = no such curve, though single readings can be large; an effect the other way counts as inactive or inconclusive.

SMILES | FUS suppressor | TDP43 rescue | Abeta yeast res | aSyn yeast inh
COc1ccc(CC(=O)Nc2c(C(N)=O)oc3ccccc23)cc1OC | . | . | . | .
COc1ccc(-c2nn3c(-c4ccccc4)nnc3s2)cc1 | ? | 14µM | . | .
CCCN(CCC)C(=O)c1cc(S(=O)(=O)N2CCCCC2)c[nH]1 | . | . | . | .
Cc1cc(C)c(N2CCN(S(=O)(=O)N3CCCCCC3)CC2)c(C)c1 | . | . | . | .
O=C1CN(c2nc(-c3cccs3)nc3sc4c(c23)CCCC4)CCN1 | 35µM | . | . | .
CCn1c(SCc2ccc(C)cc2)nnc1-c1cnccn1 | . | 11µM | . | .
COCCNc1nc(C)cc(-c2cc(-c3ccc(Cl)cc3)on2)n1 | . | ? | . | .
COC(=O)c1cccc(CN2C(=O)SC(Nc3ccccc3C)C2=O)c1 (stereo not drawn) | . | ? | . | /
C#CCN(C[C@@H]1[C@@H](OC(=O)NCc2ccco2)[C@@H](OC(=O)NCc2ccco2)Cn2c(=O)ccc(=O)n21)S(=O)(=O)c1ccc(C)cc1 | ? | . | . | .
Cc1nc(C)c(-c2csc(Nc3ccc(Cl)cn3)n2)s1 | . | 13µM | . | .
CCOc1ccc(Cn2c(=O)sc3ccccc32)cc1OC | . | 12.6µM | . | ?
COc1cccc(CNC(=O)COC(=O)c2cc([N+](=O)[O-])ccc2N2CCCC2)c1 | / | 35µM | . | .
CC(C)C[C@H]1COCCS(=O)(=O)N1Cc1cccc(Cl)c1 | . | ? | . | .
CC(=O)N1[C@@H](CO)[C@@H](c2ccc(-c3cccc(F)c3)cc2)[C@@H]1CNCC1CCC1 | . | / | / | /
S=c1[nH]nc(Cc2c[nH]c3ccccc23)o1 | . | . | . | .
CCOc1ccc(NC(=O)C2(c3cccs3)CCOCC2)cc1 | . | . | . | /
COC(=O)c1cccc(CN2C(=O)SC(Nc3ccc(Cl)cc3)C2=O)c1 (stereo not drawn) | . | 16µM | . | /
Cc1oc(C(=O)O)cc1COc1cccc2ccccc12 | . | 32µM | . | .
Cc1cc(NC(=O)c2ccccc2C)n(-c2cccc(F)c2)n1 | . | . | . | .
Cc1ccccc1CC(=O)Nc1nnc(-c2cccnc2)s1 | . | / | / | /
